{
  "source": "PubChem BioAssay AID2590",
  "about": "(National Center for Advancing Translational Sciences (NCATS), 2010)",
  "note": "Several values for one entry are separate records, joined by “and”; a condition that tells them apart may be missing. Equal entries are not always repeated. Records with an inconclusive call do not appear. Activity calls are given as the source filed them. Calls follow the shape of the dose curve; as a rule, active = well fitted curve in the direction sought with a large enough effect; inconclusive = small, poorly fitted or top-dose-only effect, or another doubt; inactive = no such curve, though single readings can be large or run the other way. Potency is read from the fitted curve at half-maximal effect.",
  "data": [
    {"target": "Lysosomal acid glucosylceramidase (Homo sapiens) (UniProt P04062)", "sequence (P04062 whole entry N409S)": "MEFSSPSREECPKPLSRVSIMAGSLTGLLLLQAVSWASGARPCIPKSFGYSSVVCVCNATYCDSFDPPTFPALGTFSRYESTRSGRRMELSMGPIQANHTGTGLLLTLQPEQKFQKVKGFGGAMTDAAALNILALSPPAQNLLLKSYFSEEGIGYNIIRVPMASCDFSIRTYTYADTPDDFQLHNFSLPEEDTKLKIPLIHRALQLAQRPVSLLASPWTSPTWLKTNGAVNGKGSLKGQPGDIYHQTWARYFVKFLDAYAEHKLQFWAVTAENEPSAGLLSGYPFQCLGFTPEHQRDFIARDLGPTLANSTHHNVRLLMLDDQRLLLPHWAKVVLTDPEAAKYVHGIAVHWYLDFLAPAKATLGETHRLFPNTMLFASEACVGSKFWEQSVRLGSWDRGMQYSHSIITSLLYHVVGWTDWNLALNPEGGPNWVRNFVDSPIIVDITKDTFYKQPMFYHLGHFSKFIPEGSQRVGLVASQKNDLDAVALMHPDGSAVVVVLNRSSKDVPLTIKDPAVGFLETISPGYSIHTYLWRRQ", "test": "qHTS Assay for Inhibitors and Activators of N370S glucocerebrosidase as a Potential Chaperone Treatment of Gaucher Disease: Primary Screen Confirmation;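 as to Potency: enzyme source is Gaucher patient spleen homogenate not purified recombinant protein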", "details": "N370S glucocerebrosidase enzyme activity, fluorogenic substrate; series mostly up to 54 µM", "method_in_brief": "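Patient-spleen homogenate carrying N370S GC (27 ug) in pH 5.0 citrate buffer with 0.01% Tween-20, 1 mM 4-methylumbelliferyl-beta-glucoside, 40 min at 37C; fluorescence 365/440 nm after NaOH/glycine stop; AC50 from Hill fits.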", "values": [
      {"smiles": "COc1cccc(CN(C)c2nc(-c3cccs3)nc3ccccc23)c1", "Potency": "2.01 µM (active)"},
      {"smiles": "S=C(NCCCCN(Cc1ccc(Cl)cc1)c1ccc(Br)cn1)NCCCc1cnc[nH]1", "Potency": "0.635 µM (active)"},
      {"smiles": "O=S(=O)(c1ccccc1C(F)(F)F)N1CCN(c2nc(-c3ccccc3)nc3ccccc23)CC1", "Potency": "2.91 µM (active)"},
      {"smiles": "Cc1ccc(S(=O)(=O)N2CCN(c3nc(-c4cccs4)nc4ccccc34)CC2)c(C)c1", "Potency": "0.291 µM (active)"},
      {"smiles": "Cc1cc(C)cc(N(CC(=O)Nc2ccc(C(F)(F)F)cc2)S(=O)(=O)c2c(C)[nH]c(=O)[nH]c2=O)c1", "Potency": "2.59 µM (active)"},
      {"smiles": "C#CCOCCOCCOCCNc1nc(N2CCN(C(=O)CCCCCCCCCCNC(=O)[C@H](CCCCN)n3cc(C)nn3)CC2)nc(N2CCN(C(=O)CCCCCCCCCCNC(=O)[C@H](CCCN=C(N)N)n3cc(C[C@@H](C)CC)nn3)CC2)n1", "Potency": "7.3 µM (active)"},
      {"smiles": "Cc1ccc2nc(-c3ccc(SCC(=O)N4CCc5ccccc54)nc3)[nH]c2c1", "Potency": "10 µM (active)"},
      {"smiles": "Cc1ccc(S(=O)(=O)N2CCN(c3nc(-c4cscn4)nc4ccccc34)CC2)cc1", "Potency": "4.11 µM (active)"},
      {"smiles": "Cc1ccc(-c2nc(N3CCN(S(=O)(=O)c4ccc(F)cc4)CC3)c3ccc(Cl)cc3n2)cc1", "Potency": "inactive"},
      {"smiles": "CCCCN(CCCN)c1ccc(Br)cn1", "Potency": "inactive"},
      {"smiles": "Cc1cc(C)cc(N(CC(=O)Nc2cccc(C)c2C)S(=O)(=O)c2c(C)[nH]c(=O)[nH]c2=O)c1", "Potency": "3.26 µM (active)"},
      {"smiles": "S=C(NCCCc1cnc[nH]1)NCCCN(Cc1ccc(Cl)cc1)c1cc(-c2ccccc2)ccn1", "Potency": "5.66 µM (active)"},
      {"smiles": "N#Cc1cccc(S(=O)(=O)N2CCN(c3nc(-c4cccs4)nc4ccccc34)CC2)c1", "Potency": "2.01 µM (active)"},
      {"smiles": "CN(CCCc1cnc[nH]1)C(=S)NCCCN(Cc1ccc(Cl)cc1)c1ccc(Br)cn1", "Potency": "11.4 µM (active)"},
      {"smiles": "COc1ccc(N(CC(=O)NC2CCCCC2)S(=O)(=O)c2c(C)[nH]c(=O)[nH]c2=O)cc1", "Potency": "11.2 µM (active)"},
      {"smiles": "Cc1cc(C)cc(N(CC(=O)NC2CCCCCC2)S(=O)(=O)c2c(C)[nH]c(=O)[nH]c2=O)c1", "Potency": "1.12 µM (active)"},
      {"smiles": "c1ccc(CNc2nc(-c3cccs3)nc3ccccc23)cc1", "Potency": "7.13 µM (active) and 5.66 µM (active)"},
      {"smiles": "O=S(=O)(c1ccc2c(Cl)cccc2c1)N1CCN(c2nc(-c3cccs3)nc3ccccc23)CC1", "Potency": "2.01 µM (active)"},
      {"smiles": "Cc1ccc(S(=O)(=O)N2CCN(c3nc(-c4cnccn4)nc4ccccc34)CC2)cc1", "Potency": "inactive"},
      {"smiles": "O=S(=O)(c1ccccc1)N1CCN(c2nc(-c3ccc(F)cc3)nc3cc(Cl)ccc23)CC1", "Potency": "inactive"},
      {"smiles": "O=S(=O)(c1ccc2ncccc2c1)N1CCN(c2nc(-c3cccs3)nc3ccccc23)CC1", "Potency": "0.8 µM (active)"},
      {"smiles": "CN(CCN(C)c1nc(-c2cccs2)nc2ccccc12)C(=O)OC(C)(C)C", "Potency": "5.8 µM (active)"},
      {"smiles": "O=S(=O)(c1ccccc1Cl)N1CCN(c2nc(-c3cccs3)nc3ccccc23)CC1", "Potency": "1.16 µM (active) and 259 nM (active)"},
      {"smiles": "CC(C)(C)c1ccc(S(=O)(=O)N2CCN(c3nc(-c4cccs4)nc4ccccc34)CC2)cc1", "Potency": "1.3 µM (active) and 1.46 µM (active)"},
      {"smiles": "NCCCNc1ccc(Br)cn1", "Potency": "inactive"},
      {"smiles": "Cc1ccc(S(=O)(=O)N2CCN(c3nc(-c4ccco4)nc4ccccc34)CC2)cc1", "Potency": "1.01 µM (active)"},
      {"smiles": "O=S(=O)(c1ccc2ccccc2c1)N1CCN(c2nc(-c3ccccc3)nc3ccccc23)CC1", "Potency": "4.61 µM (active)"},
      {"smiles": "O=S(=O)(c1ccc(F)cc1)N1CCN(c2nc(-c3cccs3)nc3ccccc23)CC1", "Potency": "1.27 µM (active) and 713 nM (active)"},
      {"smiles": "O=S(=O)(c1ccc(Cl)cc1)N1CCN(c2nc(Nc3cc(Cl)ccc3O)nc3ccccc23)CC1", "Potency": "2.59 µM (active)"}
    ]}
  ]
}
